Reference: PubChem BioAssay (NCATS)
Results filed as inconclusive are left out. Calls of active or inactive are those of the source. Unless noted, calls come from the whole dose curve; as a rule, active = well fitted curve in the direction sought with a large enough effect; inconclusive = small, poorly fitted or top-dose-only effect, or another doubt; inactive = no such curve, though single readings can be large; an effect the other way counts as inactive or inconclusive.

How the values were obtained:
[1] = target: Aldehyde dehydrogenase, mitochondrial (Homo sapiens) (UniProt P05091); experiment: qHTS for Inhibitors of the Aldehyde Dehydrogenase Family (ALDH2) Confirmatory screens (AID 2061303; active = well fitted inhibition curve with a large enough effect; title and protocol of this record describe different tests; note: nearly all actives have a fitted effect of over 45% in size; note: potency is the fitted concentration of half-maximal effect)
[2] = target: Aldehyde dehydrogenase, mitochondrial (Homo sapiens) (UniProt P05091); experiment: qHTS for Inhibitors of the Aldehyde Dehydrogenase Family (ALDH2) Primary screen (AID 2061308); note: nearly all actives have a fitted effect of over 55% in size; note: potency is the fitted concentration of half-maximal effect
[3] = target: Retinal dehydrogenase 2 (Homo sapiens) (UniProt O94788); experiment: qHTS for Inhibitors of the Aldehyde Dehydrogenase Family (ALDH1A2) Confirmation screens (AID 2061314); note: nearly all actives have a fitted effect of over 65% in size; note: potency is the fitted concentration of half-maximal effect
[4] = target: Retinaldehyde dehydrogenase 3 (Homo sapiens) (UniProt P47895); experiment: qHTS for Inhibitors of the Aldehyde Dehydrogenase Family (ALDH1A3) Primary screen (AID 2061315); note: potency is the fitted concentration of half-maximal effect
[5] = target: Aldehyde dehydrogenase 1A1 (Homo sapiens) (UniProt P00352); experiment: qHTS for Inhibitors of the Aldehyde Dehydrogenase Family (ALDH1A1) Confirmatory screens (AID 2061316); note: nearly all actives have a fitted effect of over 65% in size; note: potency is the fitted concentration of half-maximal effect
[6] = target: Retinaldehyde dehydrogenase 3 (Homo sapiens) (UniProt P47895); experiment: qHTS for Inhibitors of the Aldehyde Dehydrogenase Family (ALDH1A3) Confirmatory screens (AID 2061311); note: potency is the fitted concentration of half-maximal effect; nearly all actives have a fitted effect of over 60% in size
[7] = target: Retinaldehyde dehydrogenase 3 (Homo sapiens) (UniProt P47895); experiment: qHTS for Inhibitors of the Aldehyde Dehydrogenase Family (ALDH1A3) Validation screen (AID 2061312); note: % is set by controls: 0 for no effect and ±100 for the full control effect; nearly all actives have a fitted effect of over 45% in size
[8] = qHTS for Inhibitors of the Aldehyde Dehydrogenase Family (ALDH1A2, ALDH1A3, ALDH2, ALDH3A1) (AID 2061307); note: test system not described further here; potency is the fitted concentration of half-maximal effect; nearly all actives have a fitted effect of over 50% in size
[9] = BET inhibitor-based combinations targeting novel dependencies in MECOM-rearranged (r) AML: SET-2 cell line (AID 2202231); conditions: SET-2 AML cells viability, CellTiter-Glo luminescence, 48 h; viability: active compounds read low, concentration not given here; note: nearly all actives have a fitted effect of over 35% in size; note: potency is the fitted concentration of half-maximal effect;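 for viability: plate controls were DMSO treated cells for no effect and wells without cells for full effect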
Outline: (§1)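 Cells were plated at 500 per well and exposed to an 11-point dose series of each drug for 48 hr. Viability was measured by CellTiter-Glo luminescence, normalized to DMSO and empty-well controls, and summarized as AUC and per-cell-line Z-AUC.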

[10] = BET inhibitor-based combinations targeting novel dependencies in MECOM-rearranged (r) AML: OCI-AML3 cell line (AID 2202232); conditions: Potency: OCI-AML3 viability; note: potency is the fitted concentration of half-maximal effect; nearly all actives have a fitted effect of over 35% in size
Outline: as §1

[11] = BET inhibitor-based combinations targeting novel dependencies in MECOM-rearranged (r) AML: MV-4-11 cell line (AID 2202233); note: nearly all actives have a fitted effect of over 45% in size; note: potency is the fitted concentration of half-maximal effect
Outline: (§2)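 Activity is given as area under the curve and as Z-AUC, mean-centred within each cell line. It comes from 11-point dose curves normalized to DMSO and empty wells. CellTiter-Glo luminescence was read after 48 hr drug exposure of 500 cells/well.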

[12] = BET inhibitor-based combinations targeting novel dependencies in MECOM-rearranged (r) AML: HNT-34 cell line (AID 2202234); note: nearly all actives have a fitted effect of over 35% in size; note: potency is the fitted concentration of half-maximal effect
Outline: as §2

[13] = BET inhibitor-based combinations targeting novel dependencies in MECOM-rearranged (r) AML: AML-191 cell line (AID 2202236; note: nearly all actives have a fitted effect of over 35% in size; note: potency is the fitted concentration of half-maximal effect)
Outline: as §1

[14] = BET inhibitor-based combinations targeting novel dependencies in MECOM-rearranged (r) AML: AML-194 cell line (AID 2202237; note: nearly all actives have a fitted effect of over 40% in size; note: potency is the fitted concentration of half-maximal effect)
Outline: as §1

[15] = BET inhibitor-based combinations targeting novel dependencies in MECOM-rearranged (r) AML: UCSD-AML1 cell line (AID 2202235);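 note: series mostly up to about 46 µM; plate controls were DMSO vehicle wells for no effect and blank wells for full effect; nearly all actives have a fitted effect of over 40% in size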
Outline: as §2

O=C1c2ccccc2NC(c2ccc(-c3ccc(F)cc3)o2)N1O (configuration not stated)
inactive: Potency [4]
active: Potency [1] 1.58 µM | Potency [2] 3.55 µM | Potency [3] 12.7 µM | Potency [5] 2.52 µM

Clc1nc(CN2CCOCC2)nc2sc3c(c12)CCCC3
inactive: Potency [2] | Potency [4]
active: Potency [1] 4 µM

CC1CCC2(O1)C(C)(C)CC(O[C@@H]1O[C@H](CO[C@@H]3OC[C@](O)(CO)[C@H]3O)[C@@H](O)[C@H](O)[C@H]1O)CC2(C)O (some centres not stated)
inactive: Potency [2]

CC(=O)CC1CCC(C(C)C(=O)OCC(O)CO)O1 (configuration not stated)
active: Potency [6] 4.49 µM | Potency [4] 15.8 µM | Potency [5] 15.9 µM
inactive: Potency [2]

COc1cccc(C(=O)N2CCN(C(=O)COc3cccc(C)c3)CC2)c1OC
inactive: Potency [2] | Potency [7] | Potency [4]

O=C(O[C@H]1[C@H](Oc2ccc(O)cc2CO)O[C@H](CO)[C@@H](O)[C@@H]1O)c1ccccc1
inactive: Potency [2]

Cc1c(-c2ccccc2)no[n+]1[O-]
inactive: Potency [1] | Potency [2] | Potency [3] | Potency [4] | Potency [5]

Cc1ccc(CNc2ccc(N3CCN(C(=O)OC(C)(C)C)CC3)cc2)cc1
inactive: Potency [1] | Potency [2] | Potency [4]

Cc1cc(C)c2c(N)c(C(=O)NCc3ccc(Cl)cc3)sc2n1
active: Potency [8] 1.12 µM | Potency [5] 14.2 µM
inactive: Potency [2] | Potency [4]

COc1c2c(c(C)c3c1C(=O)OC3)O[C@@]1(C)C[C@@H](OC(C)=O)[C@]34O[C@](OC)(CC[C@]3(C)[C@H]1C2)OC4(C)C
inactive: Potency [2] | Potency [4]

CCOc1cc2c(c(F)c1OCC)C(=N)N(CC(=O)c1cc(N3CCOCC3)c(OC)c(C(C)(C)C)c1)C2
inactive: Potency [2] | Potency [7] | Potency [4]
active: Potency [9] 16.6 µM | Potency [10] 16.6 µM | Potency [11] 8.33 µM | Potency [12] 8.33 µM | Potency [13] 16.6 µM | Potency [14] 10.5 µM

COc1ccc(N2CCOCC2)c2sc(NC(=O)N3CCC(C)(O)CC3)nc12
inactive: Potency [2] | Potency [7] | Potency [4]

CC1(C)C(=O)C(C)(C)c2cc(C(=O)Nc3ccc(C(=O)O)cc3)ccc21
inactive: Potency [2] | Potency [7] | Potency [4]

C[C@@H](NC(=O)[C@H](O)c1cc(F)cc(F)c1)C(=O)N[C@@H]1C(=O)N(C)c2ccccc2-c2ccccc21
inactive: Potency [2] | Potency [7] | Potency [4]

O=C(O)Cn1nnc(-c2cc(N3CCC(Oc4cc(F)ccc4Br)CC3)no2)n1
inactive: Potency [2] | Potency [7] | Potency [4] | viability [9] 127% | Potency [11] | Potency [12] | Potency [14]

Cn1c(=O)c(-c2c(Cl)cccc2Cl)cc2cnc(Nc3cccc(C(=O)O)c3)nc21
active: Potency [10] 0.235 µM
inactive: Potency [2] | Potency [7] | Potency [4] | viability [9] 116% | Potency [15] | Potency [13] | Potency [14]

CC[C@H]1OC(=O)C[C@@H](O)[C@H](C)[C@@H](O[C@@H]2O[C@H](C)[C@@H](O)[C@H](N(C)C)[C@H]2O)[C@@H](CCN2C[C@H](C)C[C@H](C)C2)C[C@@H](C)C(=O)/C=C/C(C)=C/[C@@H]1CO[C@@H]1O[C@H](C)[C@@H](O)[C@@H](OC)[C@H]1OC
inactive: Potency [2] | Potency [7] | Potency [4]

O=C(Nc1ccc(S(=O)(=O)Nc2nccs2)cc1)C(c1ccccc1)c1ccccc1
inactive: Potency [2] | Potency [7] | Potency [4]

Nc1ncnc2c1ncn2[C@H]1CCCO1
inactive: Potency [2] | Potency [7] | Potency [4]

CCC[C@H](N[C@H]1CCc2cc(F)cc(F)c2C1)C(=O)Nc1cn(C(C)(C)CNCC(C)(C)C)cn1
inactive: Potency [2] | Potency [7] | Potency [4] | Potency [15] | Potency [14]
active: Potency [10] 11.8 µM

COc1cnc(-n2cnc(C)n2)c2[nH]cc(C(=O)C(=O)N3CCN(C(=O)c4ccccc4)CC3)c12
inactive: Potency [2] | Potency [7] | Potency [4]

O=C(COCC(=O)N1CCN(C(c2ccccc2)c2ccccc2)CC1)Nc1ccc(Cl)cc1C(=O)O
inactive: Potency [2] | Potency [7] | Potency [4] | viability [9] 119% | Potency [11] | Potency [12] | Potency [15] | Potency [13] | Potency [14]

CCCn1c(=O)c2[nH]c(-c3ccc(OCC(=O)O)cc3)nc2n(CCC)c1=O
inactive: Potency [2] | Potency [7] | Potency [4]

CCCNCCOc1ccc(NC(=O)c2c[nH]c3c2C(=O)CCC3)cc1F
inactive: Potency [2] | Potency [7] | Potency [4]
